# Only some compounds are listed: those with a hit (about 21% of all), similar ones and a draw of the others.
# Pf growth 48h: inhibits P. falciparum growth in the first generation, 48 h; P. falciparum luciferase growth in erythrocytes, 48 h; Potency, µM (top dose mostly 28.7 µM), hits mostly inhibitors; 5.9% of 310,000 active
#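 A one-generation exposure of luciferase-tagged malaria parasites in RPMI 1640/Albumax erythrocyte culture, 37 C and 5% CO2. Inhibition is inferred from decreased luminescence after adding detection reagent.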
# AMA1 RON2 block: inhibitors of Plasmodium falciparum AMA1-RON2 interaction; AlphaScreen AMA1-biotinylated RON2 peptide binding; Potency, µM (titrated, usually from 58.2 µM), most hits filed as inhibitors; 0.2% of 360,000 active; AID 720542; also: nearly all actives have a fitted effect of over 45% in size
#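 AMA1 (3D7) with his tag at 25 nM final met compounds first, then biotinylated RON2 peptide at 25 nM; detection used donor plus acceptor beads, 10 µg/mL apiece, read by AlphaScreen after 30 min at room temperature.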
# CHX counter: counter-screen hit for Shiga toxin inhibitors, cycloheximide. cell reporter, cycloheximide protein synthesis inhibition counterscreen. max response, %. 12% of 300,000 active. AID 2314; in the data active = max response mostly above about 13%, no sharp cut-off; inactive = mostly below about 14%; also: read at 38.3 µM for the half of the compounds with a filed dose
# Pf growth 96h: P. falciparum growth inhibition at 96 hours. P. falciparum luciferase reporter growth, 96 h. Potency, µM (highest dose often 28.7 µM), usual class: inhibitors. 6.9% of 320,000 active
#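 Plates of compound plus infected erythrocytes (2% hematocrit, 0.05% parasitemia final) incubate 96 hours, 37 C, 5% CO2. Detection reagent added; reduced luminescence from the parasites' luciferase reporter flags inhibition.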
# HCV inhibitor: blocks hepatitis C virus | Huh7.5.1 HCVcc-Cre infection, luciferase reporter, 44 h | Potency, µM (doses to about 41.8 µM), actives largely listed as inhibitors | 3.4% of 340,000 active | AID 651820
#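 Cells (1,000/well) were plated 4 h before compound, then infected with HCVcc-Cre virus (~0.5 moi). After 44 h further culture, infection was read as luciferase luminescence following a 15 min substrate incubation at room temperature.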
# Shiga toxin inh: inhibitors of Shiga toxin in Vero cells; AID 2315; Vero cells, Shiga toxin protein synthesis inhibition reporter; 9.2% of 290,000 active; inhibition, % at 38.7 µM; in the data active = inhibition mostly above about 28%, no sharp cut-off; inactive = mostly below about 43%
# Hits are given with their value; n = inactive; u = inconclusive; x = no result shown; [ ] = dose if it differs, or a comment. Unless noted, calls follow the shape of the dose curve; as a rule, active = well fitted curve in the direction sought with a large enough effect; inconclusive = small, poorly fitted or top-dose-only effect, or another doubt; inactive = no such curve, though single readings can be large; an effect the other way counts as inactive or inconclusive.
SMILES,Pf growth 48h,AMA1 RON2 block,CHX counter,Pf growth 96h,HCV inhibitor,Shiga toxin inh
CC(=O)C1=C(O)C(=O)N(c2ccc(Br)cc2)C1c1ccccc1[N+](=O)[O-] (stereo unspecified),u,n,n,u,n,n
COCC1CCN(C(=O)CC2C(=O)NCCN2Cc2cccc(Oc3ccccc3)c2)CC1 (stereo unspecified),14.7µM,n,n,n,n,n
COc1cc2ncc(S(=O)(=O)c3ccccc3)c(N3CCC4(CC3)OCCO4)c2cc1OC,u,n,n,n,u,n
COCCn1c(N)c(N(Cc2ccccc2)C(=O)C(C)Oc2ccc(Br)cc2)c(=O)[nH]c1=O (stereo unspecified),x,n,x,x,x,x
Cc1ccc(NC(=O)CN(C)CC(=O)Nc2sc3c(c2C(N)=O)CCC3)cc1,u,n,n,u,u,n
Cc1cc(C)cc(NC(=S)NC2CC3CCC(C2)N3Cc2ccco2)c1 (stereo unspecified),u,n,n,2.33µM,n,n
COc1ccc2cc3[n+](cc2c1OC)CCc1cc2c(cc1-3)OCO2,0.23µM,n,n,0.15µM,u,n
Cc1ccccc1CN1CCC(CNC(=O)C2CCCN(c3ncnc4c3nc3n4CCCCC3)C2)CC1 (stereo unspecified),12µM,n,n,6.6µM,n,n
Cc1ccc2c(c1)C1CN(C)CCC1N2C(=O)Nc1cccc(C(F)(F)F)c1 (stereo unspecified),9.28µM,n,n,x,u,n
O=C(CN1CCN(S(=O)(=O)c2ccc3c(c2)OCCCO3)CC1)N1CCc2ccccc21,x,n,x,x,x,x
Cc1cccc(NP(C)(=O)c2nc3c(s2)CCCC3)c1 (stereo unspecified),n,u,25,n,n,37
Cc1[nH]c2ccccc2c1C(=O)C(C)OC(=O)c1ccc([N+](=O)[O-])o1 (stereo unspecified),3.3µM,n,n,u,u,n
Cc1ccc2ncc(S(=O)(=O)c3ccccc3)c(N3CCCCC3C)c2c1 (stereo unspecified),u,n,n,n,n,n
COc1ccc2c3c([nH]c2c1)[C@H]1C[C@H]2[C@H](C[C@@H](O)[C@H](OC)[C@H]2C(=O)O)CN1CC3,n,n,x,n,n,x
CC(C)(C)C(=O)Nc1nc(NC(=O)C(C)(C)C)nc(-c2ccccc2Cl)n1,n,n,n,n,n,n
COc1ccc(C2=Nn3c(nnc3-c3ccncc3)SC2)cc1,x,n,n,n,n,n
CC1(C)CC(=O)C(C=Nc2ccc(NC3=C(C#N)C(=O)CC(C)(C)C3)cc2)=C(O)C1,n,n,n,n,n,n
N#CC1(NC(=O)COC(=O)C2CCN(S(=O)(=O)c3ccc4c(c3)OCCO4)CC2)CCCCC1,x,n,x,x,n,x
O=C1NCCN(Cc2ccc(Cl)c(F)c2)C1CC(=O)N1CCCO1 (stereo unspecified),n,n,13.0,u,n,n
O=C1C(Cc2ccccc2)Nc2ncnc(N3CCN(c4ccccc4)CC3)c2N1Cc1ccc(Cl)cc1 (stereo unspecified),3.7µM,n,x,9.3µM,u,x
COc1cccc(Cn2c(NCC(C)C)nc3c2c(=O)n(C)c(=O)n3C)c1,u,n,n,u,n,n
COc1ccc(NC(=O)CN(C)C(=O)Cc2c(C)nc3ccccc3c2C)cc1,u,n,x,u,u,x
Cc1cccn2c(CN(C)CCC3CCCCO3)c(C(=O)N3CCCCC3)nc12 (stereo unspecified),n,n,n,13.1µM,n,n
N#C/C(=C\c1ccc(-c2ccc([N+](=O)[O-])cc2)o1)C(=O)Nc1nc(-c2cccs2)cs1,n,n,n,n,10µM,n
Cc1cc(C)c(S(=O)(=O)N2CCOC2CNC(=O)C(=O)NCCN(C)C)c(C)c1 (stereo unspecified),n,n,n,n,n,n
SMILES,Pf growth 48h,AMA1 RON2 block,CHX counter,Pf growth 96h,HCV inhibitor,Shiga toxin inh
COC(=O)c1nn(Cc2ccccc2)c(=O)c2ccccc12,n,n,n,n,n,n
CCOn1c(=O)c(-c2ccc(Br)cc2)[n+]([O-])c2ccccc21,n,n,n,n,n,n
CC(C)CNc1nc2c(c(=O)n(C)c(=O)n2C)n1Cc1cccc(Br)c1,11.7µM,n,n,n,n,n
Cc1ccc2c(c1)C1CN(C)CCC1N2S(=O)(=O)c1cccc(C(F)(F)F)c1 (stereo unspecified),u,n,x,u,n,x
CC(C)Nc1nc(-c2ccccc2)nc(-n2ccnc2)n1,2.33µM,n,n,n,2.82µM,n
COc1ccc(OC)c(-c2nnc3n2N=C(c2ccc(OC)c(OC)c2)CS3)c1,5.9µM,x,n,3.3µM,x,n
Cc1ccc(/C(O)=C2\C(=O)C(=O)N(CC(C)O)C2c2ccccn2)cc1 (stereo unspecified),n,n,n,n,n,n
CC1CN(S(=O)(=O)c2ccc(-c3nc4ccccc4s3)cc2)CC(C)O1 (stereo unspecified),n,n,n,n,n,n
CCOC(=O)c1ccc(NC(=O)c2cc(C)nn2-c2ccccc2)cc1,n[0.00184 µM],n,n,n,n,n
COC(=O)CN1C(=O)[C@@H]2[C@H](C1=O)[C@@H]1CC(C(=O)OC)=C[C@@H](C(=O)OC)C3C1=C(C(=O)C31CCCCC1)[C@@H]2C (stereo partly specified),x,x,n,x,x,n
CC(C)(C)c1cc[n+](C2=C([O-])c3ccccc3C(=O)/C2=N\S(=O)(=O)c2ccccc2)cc1,3.7µM,n,58,4.1µM,n,95
O=C(Nc1ccc(S(=O)(=O)N2CCCCCC2)cc1)c1[nH]ncc1[N+](=O)[O-],u,x,28,u,x,56
Cn1c(=O)c2sccc2n(Cc2cccc(Br)c2)c1=O,n,n,n,u,11.2µM,n
CCOc1ccc(C2=Nn3c(nnc3-c3ccc(OC)cc3)SC2)cc1,15µM,n,n,u,u,n
CC1Cc2nc(SCC(=O)NCC3CCCO3)n(Cc3ccccc3)c(=O)c2S1 (stereo unspecified),14.7µM,n,n,n,n,n
O=C(Cc1cccc2ccccc12)NCC(=O)N1CCN(Cc2cccc(C(F)(F)F)c2)CC1,n,n,x,n,5.62µM,x
Cc1ccccc1CNc1nc(N)n(-c2ccccc2)n1,x,n,n,n,n,n
Clc1ccc(C#Cc2cccnc2)cc1,n,n,x,n,n,x
CC(=O)c1sc(NC(=O)c2ccc(F)c(F)c2)nc1C,n,n,n,x,u,n
COc1cccc(C(NC(C)=O)c2nc(-c3ccncc3)cs2)c1 (stereo unspecified),x,n,x,x,x,x
C=CCNc1nc(NC(C)(C)CO)nc(OCC)n1,n,u,n,7.4µM,n,n
COc1cc(NC(=O)[C@@H](NC(=O)N2CCn3c2nc2ccccc23)C(C)C)cc(OC)c1,u,n,n,u,u,n
CC(=O)c1ccc(N2CCN(C(=O)c3nn(Cc4ccccc4)c(=O)c4ccccc34)CC2)cc1,3.7µM,n,n,n,u,n
CC(Sc1nc2ccccc2c(=O)n1CC1CCCO1)C(=O)N(C)Cc1ccccc1 (stereo unspecified),u,n,x,10µM,u,x
